Screening data: PubChem BioAssay, The Scripps Research Institute Molecular Screening Center
Shown are actives, neighbours in structure and some others; about 3.5% of the full set was active somewhere.
MITF primary = human MITF inhibition, primary screen; O75030; AlphaScreen MITF homodimerization, bead proximity signal; inhibition, % at 2.6 µM; hit rate 0.91% among 650,000; AID 1259374; in the data active means inhibition above about 50%;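 further: 0% = vehicle wells with protein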
FBW7 activator = activators of human E3 ligase FBW7; normalized activity (activation), % at 26.1 µM; hit rate 0.13% among 650,000; AlphaScreen FBW7–phospho-cyclin E peptide binding, activator screen; Q969H0; in the data active means normalized activity above about 1.9%;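 further: purified mutant Fbw7 with reduced substrate affinity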
TEAD-YAP block = TEAD-YAP interaction inhibition. HEK-TIYL cells, TEAD-Gal4/YAP UAS-luciferase luminescence. inhibition, % at 9.12 µM. hit rate 1.4% among 640,000. AID 1259422; in the data active means inhibition above about 32%;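 further: 0% = median of test compound wells and 100% = reference inhibitor wells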
GPR151 activ = activates the human receptor GPR151. activation, % at 11.2 µM. hit rate 1% among 650,000. PathHunter beta-arrestin GPR151 cells, luminescence. Q8TDV0; in the data active means activation above about 4.9%;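 further: 0% = median of compound wells and 100% = cells with positive control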
Target sequence (Q8TDV0 whole entry, looked up): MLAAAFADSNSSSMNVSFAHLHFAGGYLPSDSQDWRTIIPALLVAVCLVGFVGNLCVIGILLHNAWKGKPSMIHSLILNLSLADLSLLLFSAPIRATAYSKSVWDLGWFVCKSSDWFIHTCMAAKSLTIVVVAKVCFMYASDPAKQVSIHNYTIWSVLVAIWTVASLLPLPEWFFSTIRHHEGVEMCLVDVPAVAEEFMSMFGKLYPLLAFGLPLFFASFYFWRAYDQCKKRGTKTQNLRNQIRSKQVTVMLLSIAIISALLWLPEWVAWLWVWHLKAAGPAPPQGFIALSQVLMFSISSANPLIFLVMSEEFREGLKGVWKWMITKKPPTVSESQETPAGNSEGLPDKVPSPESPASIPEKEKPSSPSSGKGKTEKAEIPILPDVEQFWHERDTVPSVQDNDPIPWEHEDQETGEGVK
* marks the source's active call; other numbers are inactive results.

SMILES	MITF primary	FBW7 activator	TEAD-YAP block	GPR151 activ
COc1cc(/C=N/NC(=O)c2cc(C)[nH]n2)c(Br)c(Br)c1O	17	0	4	1
COC(=O)Nc1nc2ccc(C(=O)c3cccs3)cc2[nH]1	7	0	56*	-1
Clc1ccc(Nc2ncc(-c3ccsc3)n3ccnc23)cc1	16	0	-6	2
Cc1nc2ccccc2n1Cc1nnc(-c2ccccc2)o1	4	0	40*	2
Nc1c(C(=O)NC2CC2)sc2nc(-c3ccc4c(c3)OCO4)ccc12	7	0	42*	-1
CCCCC(=O)OCCN1C(=O)c2cccc3c(N4CCOCC4)ccc(c23)C1=O	-31	3.4*	-23	1
FC(F)(F)c1cccc(CNc2nc(Nc3ccccc3)nc3c2ncn3C2CCCCC2)c1	0	0	-1	0
O=C(Nc1ccc(Oc2ccccc2)cc1)c1ccc(F)c(S(=O)(=O)N2CCN(C3CCCCC3)CC2)c1	-2	0	42*	2
CC(C)n1cnc2c(NC3CCN(Cc4ccccc4)CC3)nc(-c3ccc(C(=O)NC4CC4)cc3)nc21	1	0	52*	2
Cc1ccc2nc(-c3ccc4ccccc4c3)cn2c1	2	0	94*	-6
Cc1ccccc1/C=N/NC(=O)c1ccccc1C	2	0	-43	3
Cc1ccc(NS(=O)(=O)CCOc2ccccc2)cc1F	3	1	39*	-2
Cc1ccn2cc(-c3ccc(I)cc3)nc2c1	6	0	79*	-5
Cc1ccc2nc(CCCN(C)Cc3cccnc3)[nH]c2c1	9	0	6	2
Cc1ccc(Nc2ccn3ncc(-c4ccc(O)cc4)c3n2)cc1NS(C)(=O)=O	-19	0	8	0
CCc1ccc2oc(-c3ccc(NC(=O)c4ccccc4OC)cc3)nc2c1	-5	0	-8	1
CCCOc1ccc(C(=O)Nc2nc3ccccc3s2)cc1	-10	0	6	-3
Cc1cc2ccccc2nc1SCC(=O)NC(C)(C)C	24	0	-15	0
Cc1ccc(Cl)c(NC(=O)C2CCN(c3nc(C)cc(C)n3)CC2)c1	6	0	-6	2
CCC(=O)NC(NC(=S)Nc1ccccc1O)C(Cl)(Cl)Cl (centres undefined)	-3	1	4	-1
COc1ccccc1N1CCN(C(=S)NCCN2CCOCC2)CC1	8	0	66*	-1
CCCOc1ccccc1/C=C1\SC(N2CCN(C(C)=O)CC2)=NC1=O	-14	0	6	-1
Cc1nc(Nc2cc(Nc3ccccn3)c(C(F)(F)F)cn2)cc(-c2cncnc2)n1	16	0	32*	0
O=S(=O)(c1cccs1)N1CCN(CCO)CC1	-2	0	7	1
CCN1/C(=C2\SC(=S)N(C)C2=O)C=Cc2cc(C)ccc21	6	0	4	-1
SMILES	MITF primary	FBW7 activator	TEAD-YAP block	GPR151 activ
N#Cc1ccc(/C=C(\C(=O)C(=O)O)c2ccc3ccccc3n2)cc1	22	1	-30	-4
CCC(=O)NC(c1ccc(OC)c(OC)c1)c1ccc2cccnc2c1O (centres undefined)	59*	-2	87*	-1
CCOc1ccc(-c2nc(CSCC(=O)O)c(C)o2)cc1	-10	0	98*	1
O=C(N/N=C/c1ccccc1O)c1ccccc1O	29	0	37*	2
COc1cccc(-c2nnc3sc(CN4CCCCC4)cn23)c1	0	0	48*	-1
COc1cc(C(=O)Nc2ccc(F)cc2F)cc(OC)c1OC	-19	0	-9	0
NC(=O)[C@@H]1CCCN1C1CCN(c2cccc(NC(=O)CCCc3ccccc3)c2)CC1	-8	0	39*	1
C/C(=N\Nc1ccc(C(=O)O)cc1)c1cccc(Br)c1	5	0	-78	-2
COCCn1nnnc1C(c1cc2cccc(C)c2[nH]c1=O)N1CCc2ccccc2C1 (centres undefined)	0	0	1	1
O=C(NCc1ccc2c(c1)OCO2)c1cc(COc2ccc3ncccc3c2)on1	4	0	35*	1
O=C1NC(=S)NC(=O)C1=Cc1cn(-c2ccccc2)nc1-c1cccs1	75*	0	-11	-1
Nc1ncnc(N2CCCCCC2)c1[N+](=O)[O-]	6	0	49*	1
COCCCNC(=O)c1c(NC(=O)Cc2coc3ccc(C)cc23)sc2c1CCCC2	9	0	48*	2
Fc1ccc(Nc2nc3nonc3nc2Nc2ccc(F)cc2F)c(F)c1	19	0	90*	2
O=C(c1ccccc1Br)N1CCN(c2ccc([N+](=O)[O-])cc2)CC1	-1	0	24	1
O=C(O)c1cccc(NC(=S)N/N=C/c2cc([N+](=O)[O-])ccc2O)c1	-1	0	40*	0
COc1ccc(OC)c(C2CC(=O)c3c([nH]c(C(=O)OCCSC)c3C)C2)c1 (centres undefined)	0	0	26	0
O=C(Nc1ccc(Cl)cn1)c1ccccc1Cl	6	0	-69	-4
CSc1ccc(CN2CCN(C(=O)c3ccc(-c4ccccc4)cc3)CC2)cc1	1	0	7	0
Cc1ccc(C(C)C)c(OCC(=O)NNC(=O)COc2ccc(Cl)cc2)c1	9	0	11	-1
C/C(=N/N1CCN(C)CC1)c1c(C(F)(F)F)[nH]n(-c2nc3ccccc3s2)c1=O	8	0	49*	-8
Cc1cc(NS(=O)(=O)c2ccc(NC(=O)CCCOc3ccccc3)cc2)no1	7	0	2	0
O=C(CNc1ccncc1)c1c[nH]c2ccccc12	-12	0	83*	2
CCCC(=O)N1CCN(c2ccc(NC(=O)c3ccc(Br)o3)cc2)CC1	2	0	60*	-2
CCOc1cc(CO)cc([N+](=O)[O-])c1O	6	0	0	0
SMILES	MITF primary	FBW7 activator	TEAD-YAP block	GPR151 activ
O=[N+]([O-])c1ccc(N2N=C(c3ccccc3)CC2c2ccccc2O)cc1 (centres undefined)	1	3.5*	-10	0
CSc1cccc(NC(=O)CN(c2ccc3c(c2)OCO3)S(C)(=O)=O)c1	-8	0	-2	0
Cc1cc(NCCN(C(C)C)C(C)C)nc(Oc2ccccc2)n1	-2	0	64*	1
CCN1CCN(CC(=O)c2cc(C)n(-c3ccccc3F)c2C)CC1	62*	0	-36	0
N#CC1=C(N)Oc2c(ccc3cccnc23)C1c1ccccc1F (centres undefined)	2	-1	58*	-1
OCCN1C2=NCCN2c2ccccc21	14	0	5	-1
CCCN(CCC)CCCNC(=O)c1ccc2c(SCC(=O)O)c3c(nc2c1)CCC3	17	0	3	0
O=C(NC1CCCCC1)c1ccc2c(c1)OCO2	-1	0	-18	0
COc1cccc(-c2ccc3nnc(SCC(=O)N4CCN(c5ccccc5)CC4)n3n2)c1	13	1	33*	-1
CC(C)CCNC(=O)c1ccc2nc(-c3ccccc3)c(-c3ccccc3)nc2c1	1	0	3	3
Cc1ccc2nc(-c3ccc(F)cc3)cn2c1	-16	0	93*	-10
CCOc1ccccc1C1C=C(c2ccc(OC)cc2)Nc2ncnn21 (centres undefined)	4	0	56*	1
